Shown are actives, neighbours in structure and some others; about 3.3% of the full set was active somewhere.
Wnt bcat act: activators of Wnt/beta-catenin signaling; Wnt/beta-catenin reporter cell assay, activator, plate reader; AID 743398; 1.2% of 300,000 active; activation, % at 9.35 µM; in the data active = activation above about 30%, passing the limit was not always enough; inconclusive = no clear call, values can overlap the other calls;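 note: 0% = neutral control wells and 100% = positive control wells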
esBAF inh: SWI/SNF esBAF complex inhibition; mouse ES cells, Bmi1-luciferase knock-in reporter, 24 h; 100% = twice the neutral-well signal; reporter increase, % at 12.5 µM; 2% of 350,000 active; in the data active = activation above about 40%; inconclusive = no clear call, values can overlap the other calls;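 note: 0% = median of the plate's neutral control wells and 100% = double that signal; a rise in the Bmi1 reporter signal indicates esBAF inhibition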
C2C12 statin: protects C2C12 myotubes from simvastatin toxicity. AID 602340. 0.78% of 330,000 active. rescue of ATP level, % at 7.49 µM. ATP luminescence, 48 h; scaled: DMSO 0, geranylgeraniol control 100;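 active = mean ATP rescue above about 67%, or every replicate alone reaching that limit, limit read from the data, passing the limit was not always enough; inconclusive = no clear call, values can overlap the other calls; inactive = mean under the limit and some replicate under it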;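 note: myotubes were challenged with 10 µM simvastatin during compound exposure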
MITF TRPM1 HTS: activators of MITF-driven TRPM1 promoter activity in SK-MEL-5 cells | 0.75% of 300,000 active | SK-MEL-5 TRPM1-promoter luciferase, 24 h; % of positive control, neutral wells = 0 | activation, % at 12.5 µM;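 active = mean activation of at least 80% with every replicate also reaching 80%; inconclusive = mean reaches 80% but some replicate falls short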;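 note: 0% = neutral control wells and 100% = parthenolide positive control wells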
GAA850 FXN act: increases GAA850 frataxin promoter reporter activity; AID 540364; activation, % at 6 µM; 0.56% of 360,000 active; HEK293 lucGAA850 FXN promoter luciferase reporter, 24 h; percent of 10 µM SAHA response;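 active = activation above the average of all compounds screened plus 3 SD, cutoff fixed separately per campaign, cut at about 7.5% in these data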;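 note: 0% = DMSO wells and 100% = 10 µM SAHA wells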
Active calls of the source: *; ? = inconclusive; nt = not tested or not shown.

SMILES	Wnt bcat act	esBAF inh	C2C12 statin	MITF TRPM1 HTS	GAA850 FXN act
CC1CCCN(c2ccc(C(=O)NCC3CCCO3)cn2)C1 (stereo not given)	8.3	50.4*	-13.0	53.8	3.3
C[C@H]1CN([C@@H](C)CO)C(=O)c2cc(-c3ccncc3)cnc2O[C@@H]1CN(C)S(=O)(=O)c1ccc(F)cc1	nt	8.4	10.4	nt	nt
O=C(N/N=C/c1cc(Br)c(Br)o1)c1ccc2c(c1)OCCO2	36.5*	58.2*	-27.9	nt	2.2
Nc1cccc2cc(-c3ccccc3)oc12	-2.4	91.2*	3.3	115.0*	3.2
CCS(=O)(=O)Nc1ccc2c(c1)C(=O)N(C)C[C@@H](OC)[C@H](C)CN(CCC(F)(F)F)[C@@H](C)CO2	nt	-16.0	-21.4	nt	nt
CC(=O)Nc1cccc(Nc2nc(-c3ccccc3F)nc3ccccc23)c1	-1.1	2.8	106.3*	-5.1	-1.1
COc1ccc(OCC(=O)Nc2ccc(Cl)cc2)cc1	-2.8	nt	nt	10.2	0.2
COc1ccc(OC(=O)Nc2ccccc2)cc1	nt	14.4	-4.0	?	3.9
O=C(NC1CCN(C(=O)NCc2ccccc2)CC1)c1ccccc1	0.3	-0.3	1.2	0.8	2.0
COCC(=O)N(C)C[C@@H]1Oc2ncc(C3=CCCC3)cc2C(=O)N([C@@H](C)CO)C[C@H]1C	nt	-7.1	6.2	nt	nt
COc1ccc(C2=NN(C(=O)CN3CCCCC3)C(c3ccc(C)cc3)C2)cc1 (stereo not given)	-1.0	-1.4	-2.5	-1.9	0.2
COc1ccc(CC(=O)Nc2nc3ccccc3[nH]2)cc1	5.2	nt	nt	7.9	2.6
CCC(=O)N(C)C[C@H]1Oc2cc(C#Cc3ccncc3)ccc2S(=O)(=O)N([C@H](C)CO)C[C@H]1C	nt	-2.2	2.9	nt	nt
COc1ccc(OCC(=O)Nc2nnc(S(=O)(=O)N3CCCCCC3)s2)cc1	-2.2	-5.5	112.6*	2.4	-1.1
CC(=O)Nc1cccc(OCC(=O)Nc2ccccc2)c1	38.3*	44.8*	-2.6	nt	4.6
O=C(C1CCCCC1)N1C[C@@H]2[C@H](c3ccccc31)[C@H](CO)N2Cc1ccccc1Cl	nt	2.8	21.3	nt	nt
CC(=O)NC(NC(=S)Nc1ccc(N=Nc2ccccc2)cc1)C(Cl)(Cl)Cl (stereo not given)	47.4*	10.9	-17.8	nt	0.7
Oc1ccc(N2CCN(c3nnnn3-c3ccccc3)CC2)cc1	-0.4	-12.0	3.0	8.7	0.6
Cc1ccc2c(c1)sc1nc(=O)n(-c3cccc(Cl)c3)c(=O)n12	nt	69.4*	4.5	102.6*	4.4
O=C(N/N=C/c1ccsc1)c1ccc2c(c1)OCO2	13.8	48.6*	-5.0	86.3*	2.7
CO[C@@H]1CN(C)C(=O)c2cc(NC(=O)c3nc4ccccc4s3)ccc2OC[C@@H](C)N(Cc2cccnc2)C[C@H]1C	nt	51.3*	-17.9	nt	nt
COc1ccc(C(=O)CN2CCN(c3ccc(F)cc3)CC2)cc1OC	nt	nt	nt	-8.7	0.5
CCCn1cnc2cc(NCc3cccc(OC)c3)ccc21	21.3	52.0*	-1.3	65.6	4.7
O=c1c2ccccc2sc2ccc(C#CC3(O)CCCCC3)cc12	-22.8	-84.9	-50.7	-92.0	-15.4
O=C(Nc1ccc(F)cc1)N[C@H]1CC[C@@H](CCn2cc(C3(O)CCCC3)nn2)O[C@H]1CO	nt	4.9	1.1	nt	nt
SMILES	Wnt bcat act	esBAF inh	C2C12 statin	MITF TRPM1 HTS	GAA850 FXN act
COc1ccc(OC)c(NC(=O)COC(=O)c2n[nH]c3ccccc23)c1	-3.6	4.7	1.6	-18.2	-0.8
c1ccc(-c2cc3nc(NCc4ccc5c(c4)OCO5)ccn3n2)cc1	2.1	52.4*	-2.7	nt	2.6
CCCc1ccc(C(O)c2ncc(-c3cccc(F)c3)[nH]2)cc1 (stereo not given)	8.7	14.9	-13.3	nt	1.1
Cc1ccc(/C=N/Nc2nc3ccccc3[nH]2)s1	156.4*	nt	nt	40.0	4.9
O=C(N/N=C/c1cc(Br)cc(Cl)c1O)c1ccc2c(c1)OCO2	-3.2	nt	nt	nt	-1.1
O=C(CSc1nnc(C2CCCCC2)o1)Nc1ccccc1Cl	21.1	62.0*	-10.9	109.5*	4.0
C[C@@H]1CN([C@H](C)CO)C(=O)c2cc(C#CCN(C)C)cnc2O[C@H]1CN(C)C(=O)c1cccc(F)c1	nt	2.2	1.5	nt	nt

Assay outcomes (PubChem)
